VHR inh color: inhibitors of human VHR1 phosphatase (DUSP3); P51452; recombinant VHR phosphatase, colorimetric substrate read-out; inhibition, % at 20 µM; 50,000 tested, 0.7% active; in the data active means inhibition above about 60%
Target sequence (P51452 whole entry, looked up): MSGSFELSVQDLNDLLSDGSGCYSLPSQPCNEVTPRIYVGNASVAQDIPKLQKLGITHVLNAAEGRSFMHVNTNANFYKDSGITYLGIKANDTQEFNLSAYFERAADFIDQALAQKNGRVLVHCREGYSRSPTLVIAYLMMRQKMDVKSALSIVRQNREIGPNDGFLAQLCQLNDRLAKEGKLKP
* marks the source's active call; other numbers are inactive results. This is one part of a sample in which hits are shown more often than they occur.

SMILES	VHR inh color
CCc1ccc(OCC(=O)Nc2ccccc2C(F)(F)F)cc1	112*
O=C1CC(c2ccccc2)CC2=C1C(c1ccc(Cl)c(Cl)c1)Nc1ccccc1N2 (stereo not given)	-17
COc1ccc(N2C(=O)/C(=C/c3cc(C)n(-c4ccccc4)c3C)C(=O)NC2=S)cc1	89
O=C(Nc1ccccc1)c1ccc(-n2cnnn2)cc1	0
Cc1cc(C)c2nc3s/c(=C\c4cc5c(cc4Br)OCO5)c(=O)n3c2c1	-15
O=C1c2ccccc2NC(c2ccccc2)N1c1ccc(Cl)cc1 (stereo not given)	99
O=C(O)CCCN1C(=O)/C(=C/C=C/c2ccccc2)SC1=S	3
CCC(CC)NCc1c[nH]c2ccccc12	-12
COc1ccc(OC)c(N=Cc2c(O)n(-c3ccccc3Cl)c(=O)[nH]c2=O)c1	-12
C1=C=CC(OCCOc2ccc(/C=N/n3cnnc3)cc2)=CC=1	-16
CCCOC(=O)c1c(N)sc2c1CCC2	8
COc1ccccc1C/C(N)=N/OC(=O)c1ccc(C(C)(C)C)cc1	-16
CCC(=O)Oc1cc2oc(=O)cc(C)c2cc1CC	-17
O=C1NC(=S)N(c2cccc(Br)c2)C(=O)/C1=C/c1ccc(-c2ccc(C(=O)O)cc2)o1	92
CCN1C(=O)/C(=C/c2ccoc2)C(=O)NC1=S	93*
COc1cc(C2Nc3cc(C)c(C)cc3NC3=C2C(=O)CC(C)(C)C3)cc(Br)c1OC (stereo not given)	2
CC1=C(C(=O)OCCCc2ccccc2)C(c2ccc(Cl)c(Cl)c2)CC(=O)N1 (stereo not given)	100*
Cc1ccc([N+](=O)[O-])cc1/C=C1/C=C(c2ccccc2)OC1=O	96*
CC(=O)OC1CC(C)(C)N([O])C(C)(C)C1	-6
COc1ccc(-c2csc(Nc3ccccc3)n2)cc1	8
O=C1C(=O)c2ccccc2C(Cl)=C1Cl	-7
CCOc1c(/C=C(\C#N)C(N)=O)c2ccccc2n1-c1c(Cl)cccc1Cl	-5
CCOc1ccc(Nc2nc(-c3c(C)nc4cc(C)ccn34)cs2)cc1	88*
Cc1ccc([N+](=O)[O-])cc1NC(=O)C1C2C3CCC(C3)C12 (stereo not given)	6
CC(=O)CC(c1ccccc1)S(=O)(=O)c1ccccc1C (stereo not given)	-20
SMILES	VHR inh color
CN1C(=O)/C(=C\c2ccc(-c3ccc(F)c(Cl)c3)o2)SC1=S	-2
Cc1ccc(S(=O)(=O)N/N=C/C=C/c2ccc(N(C)C)cc2)cc1[N+](=O)[O-]	-8
CCOc1cc(C(=O)Nc2sc(C(=O)N(CC)CC)c(C)c2C(=O)OC(C)C)cc(OCC)c1OCC	-8
O=C(Nc1cccc(Br)c1)C1C2CCC3C(CCC21)C3(Cl)Cl (stereo not given)	-2
CCN1C(=O)/C(=C/c2ccc(C)o2)C(=O)NC1=S	37
COc1c(Cl)ccc(Cl)c1C(=O)Nc1ccc(C)cc1	-3
Cc1[nH]c2ccccc2c1/C=C/c1nc2ccccc2c(=O)n1-c1ccc([N+](=O)[O-])cc1	8
COc1cccc(N(CC(=O)Nc2cc(OC)ccc2OC)S(=O)(=O)c2ccccc2)c1	-7
N#CC(C#N)=Cc1ccc(-c2ccc3c(c2)COC3=O)o1	99
Nc1cccc(C2=Nc3cccc4cccc(c34)N2)c1	85*
CCCOC(=O)c1c(NC(=O)Cn2nc([N+](=O)[O-])cc2C)sc2c1CCCC2	8
CN1CCC(=NNC(=O)c2cccc([N+](=O)[O-])c2)CC1	-14
COc1cccc(NC(=O)c2ccc(OC)c([N+](=O)[O-])c2)c1	-18
Cc1sc(NC(=O)c2ccco2)c(C#N)c1C	-52
CCN(CC)c1ccc(Nc2nc(-c3c(C)nc4ccccn34)cs2)cc1	55
Cn1cccc1CN1CCN(C2CCCCC2)CC1	39
O=C1C2C3C=CC(C2C(=O)N1Cc1ccccc1)C1C(=O)N(Cc2ccccc2)C(=O)C31 (stereo not given)	5
Cn1c(=O)c2c(nc(N/N=C/c3ccccc3Cl)n2Cc2ccccc2)n(C)c1=O	-8
Cc1ccc(C2Nc3ccc(C(=O)c4ccccc4)cc3NC3=C2C(=O)CCC3)o1 (stereo not given)	101*
CC1(C)Cc2c(sc3nc(SCCOc4ccccc4)n(-c4ccccc4)c(=O)c23)CO1	-6
CC(C)COc1ccc(C(=O)Nc2nc(-c3ccccc3)cs2)cc1	16
CC1CCCCN1S(=O)(=O)c1ccc(Br)c2ccccc12 (stereo not given)	-17
CCOC(=O)c1sc(NC(=O)c2ccc(C(C)C)cc2)nc1C	-15
O=C(Nc1ccc(-c2nc3ccccc3s2)c(O)c1)c1ccncc1	0
O=C(Nc1cccc2ccccc12)C1C2C3CCC(C3)C12 (stereo not given)	79*
SMILES	VHR inh color
O=C1CC(c2ccccc2)CC2=C1C(c1cccc(Cl)c1Cl)Nc1ccccc1N2 (stereo not given)	2
CN1CCC(=NNC(=O)c2cc3ccccc3cc2O)CC1	94*
CC(=O)c1ccc(N2C(=O)C3C4C=CC(CC4)C3C2=O)cc1 (stereo not given)	-20
Cc1ccc(C(=O)Nc2nn[nH]n2)cc1	17
COC(=O)c1c(C)oc2ccc(OC(=O)N3CCOCC3)cc12	-3
Cc1cc(N2C(=O)NC(=O)/C(=C\c3cccc(F)c3)C2=O)ccc1Br	-4
CN(C)c1ccc(/C=C/C=C/c2cc[n+](CCCS(=O)(=O)[O-])cc2)cc1	100*
COc1cccc(C2C(C(=O)OCc3ccccc3)=C(C)NC3=C2C(=O)CCC3)c1OC (stereo not given)	-11
O=C(Nc1ccc(OC(F)(F)F)cc1)c1ccc(Br)o1	8
COc1cc(C2CC(=O)Nc3c2ccc2ccccc32)cc(Br)c1OC (stereo not given)	103*

Assay outcomes: PubChem BioAssay, Sanford-Burnham Center for Chemical Genomics
